Consider 40 compounds from PubChem BioAssay.

Calls of active or inactive are those of the source. The rule behind the calls is not given here.

As a reminder, the inhibition is the percentage by which the read-out fell short of the control.

Pantothenate synthetase (Mycobacterium tuberculosis (strain ATCC 25618 / H37Rv)), sequence (P9WIL5 whole entry, looked up): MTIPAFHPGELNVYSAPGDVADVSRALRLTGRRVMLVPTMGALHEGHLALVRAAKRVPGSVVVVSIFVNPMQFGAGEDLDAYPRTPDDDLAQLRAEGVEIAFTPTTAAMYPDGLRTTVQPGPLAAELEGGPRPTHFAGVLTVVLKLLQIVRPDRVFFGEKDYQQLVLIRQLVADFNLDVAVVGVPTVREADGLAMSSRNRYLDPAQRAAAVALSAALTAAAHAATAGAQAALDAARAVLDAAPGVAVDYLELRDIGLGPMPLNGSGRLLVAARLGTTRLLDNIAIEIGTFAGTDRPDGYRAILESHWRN

This assay concerns the target Pantothenate synthetase (Mycobacterium tuberculosis (strain ATCC 25618 / H37Rv)) (UniProt P9WIL5). The experiment in a line: Recombinant Mtb pantothenate synthetase (PanC) inhibitors, coupled enzyme, confirmatory (AID 375).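 Note: 0% = full reaction with vehicle and 100% = no enzyme background.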 The settings on record: coupled enzyme assay; at 10 µM, active compounds read high.
As for `O=C(CSc1nnc2sc3ccccc3n12)c1ccco1`, the inhibition is 0% (inactive).

For the compound `CCOC(=O)C1C(=O)OC(C)(C)C1C(C)C(=O)c1ccc(OC)cc1` (stereo not given), the inhibition is 0% (inactive).

`CCn1nc(C(=O)O)c(=O)c2cc3c(cc21)OCO3`: the inhibition is 5% (inactive).

As to `COc1cc(Cn2c(C(=O)O)cc3sccc32)cc(OC)c1OC`, the inhibition was 0% (inactive).

`NS(=O)(=O)c1cc2c(cc1Cl)NC(C(Cl)Cl)NS2(=O)=O` (stereo not given): the inhibition is 2% (inactive).

With `COc1ccc(NC(=O)C2CCCN(S(=O)(=O)c3cccc4cccnc34)C2)cc1OC` (stereo not given), the inhibition is 0% (inactive).

On to `COc1ccc(CCNC(=O)CCN2C(=O)C3CC=CCC3C2=O)cc1OC` (stereo not given), for which the inhibition was 0% (inactive).

`O=C(c1ccco1)N1CCN(c2ccc(Cl)cc2)CC1`: the inhibition is 5% (inactive).

For `O=C(O)C1C2CCC(O2)C1C(=O)Nc1cccc(F)c1` (stereo not given), the inhibition was 1% (inactive).

For `O=c1c2[nH]c3cccc(Cl)c3c2ncn1CCN1CCCCC1`, the inhibition is 6% (inactive).

`CCOc1cc(NC(=O)c2ccco2)c(OCC)cc1NC(=O)CCC(=O)NCc1cccnc1`: the inhibition was 3% (inactive).

For `CC(=O)Nc1ccc(S(=O)(=O)N2CCN(C(C)CCc3ccccc3)CC2)cc1` (stereo not given), the inhibition is 2% (inactive).

Take `C/C(N)=C(/C#N)C(=O)COC(=O)COc1ccc(Cl)cc1`: the inhibition is 5% (inactive).

Regarding `CCC(=O)Oc1ccc(/C(CC)=C(\CC)c2ccc(OC(=O)CC)cc2)cc1`, the inhibition is 0% (inactive).

Turning to `O=C(Nc1ccc2c(c1)OCCO2)C1CCN(C(=O)c2ccc(F)cc2)CC1`, the inhibition was 0% (inactive).

Turning to `Cc1cc2c(cc1C)C(=O)NC(C)(C)C2`, the inhibition is 0% (inactive).

In the case of `Cc1cc(C)n(C(=O)CNC(=O)C2COc3ccccc3O2)n1` (stereo not given), the inhibition is 1% (inactive).

For `CC(=O)Nc1ccc(Cl)cc1C(=O)O`, the inhibition was 2% (inactive).

In the case of `Cc1cc(C(=O)N2CCN(C/C=C/c3ccccc3)CC2)no1`, the inhibition is 0% (inactive).

Turning to `Cn1c(Cc2ccccc2)nnc1SCC(=O)NC1CCCCC1`, the inhibition is 0% (inactive).

For the compound `O=C(Cc1nc2ccccc2s1)c1ccc(O)cc1O`, the inhibition was 8% (inactive).

For `CC1=CC=CC2=NC(=O)CC(C)(C(=O)N(CC(=O)NC(C)C)C3CCCC3)N12` (stereo not given), the inhibition was 4% (inactive).

Turning to `COC(=O)C1CCN(C(=O)CSc2nnc(-c3ccncc3)o2)CC1`, the inhibition was 0% (inactive).

As to `COc1ccc(-c2nc(C)c(C(C)=O)n2O)cc1OC`, the inhibition is 0% (inactive).

As to `C=CCn1c(SCC(=O)Nc2ccccc2OC)nnc1-c1ccco1`, the inhibition was 4% (inactive).

`O=C(CSc1nnc(-c2cccnc2)o1)OC1CCCCC1`: the inhibition was 0% (inactive).

On to `O=S1(=O)C=C(Oc2ccc(F)cc2)c2ccccc21`, for which the inhibition is 4% (inactive).

On to `CCc1cc(C)cc(OCCNC(=O)c2ncn[nH]2)c1`, for which the inhibition was 7% (inactive).

Turning to `Cc1nc(NC2=NCN(CCCN3CCOCC3)CN2)nc2c(C)cccc12`, the inhibition was 0% (inactive).

Take `CC1CCN(CCC(=O)Nc2ccc(Br)cc2)CC1`: the inhibition is 0% (inactive).

`CCCNC(=O)C1CN(S(=O)(=O)c2ccccc2)CCN1S(=O)(=O)c1ccccc1` (stereo not given): the inhibition is 0% (inactive).

As to `Cc1cc(C(=O)Nc2nnc(C(F)(F)F)s2)no1`, the inhibition is 0% (inactive).

In the case of `CC(=O)N(C)C1(c2nnnn2CCOC(=O)Nc2cccc3ccccc23)CCCC1`, the inhibition was 0% (inactive).

For the compound `Cc1ccc(-c2nnn(CC(=O)N(Cc3cccs3)C(C(=O)NC(C)(C)C)c3ccc(C)o3)n2)o1` (stereo not given), the inhibition was 0% (inactive).

`COc1ccc2cc(C#N)c(N3CCN(Cc4nnnn4CCC(C)C)CC3)nc2c1`: the inhibition is 8% (inactive).

`COc1ccc(OC)c(C(=O)COC(=O)c2cc(C)oc2C)c1`: the inhibition is 11% (inactive).

On to `CCCCCC(=O)N1CC2(CC)CN(C(=O)CCCCC)CC(CC)(C1)C2=O`, for which the inhibition was 4% (inactive).

Turning to `CCOC(=O)C(CC)(CCC(=O)O)c1csc(N)n1` (stereo not given), the inhibition was 0% (inactive).

On to `COc1cc2c(C)nc(C)c(C#N)c2cc1OC`, for which the inhibition is 0% (inactive).

`CCCC1(C(=O)OCC)NC(c2ccc(N(C)C)cc2)C2C(=O)N(c3ccccc3)C(=O)C21` (stereo not given): the inhibition is 0% (inactive).
